An excerpt weighted towards active compounds, which were near 5.7% of everything screened.
hgDAF-12 ag: agonists of H. glycines DAF-12 nuclear receptor; HEK293 GAL4-hgDAF12 UAS-luciferase reporter, agonist luminescence; normalized to butyrate control; activation, % at 6.8 µM; 1.8% of 370,000 active;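 active means activation above a cutoff set at the mean of all screened compounds plus 3 SD, cut at about 10% in these data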
DAX1 inh-1: inhibitors of human orphan nuclear receptor DAX1 (NR0B1) | P51843 | HEK293 Gal4-DAX1 luciferase reporter, luminescence | inhibition, % at 6.75 µM | 0.99% of 340,000 active;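 active means inhibition above the mean over all tested compounds plus 3 SD, cut at about 4.2% in these data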;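 further: inhibition shows as a rise in luminescence from relieved DAX1 repression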
hcDAF12 agonist: activates DAF-12 receptor from parasite H. contortus | HEK293 hcDAF-12 lit1-tk-luc reporter, luminescence; 0% DMSO, 100% Δ7-dafachronic acid | activation, % at 6.8 µM | 1.4% of 370,000 active | AID 652067;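 active means activation above the mean of all tested compounds plus 3 SD, cut at about 5.5% in these data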
DAX1 inh-2: inhibitors of DAX1 repression of SF-1 activated StAR promoter | 1.1% of 370,000 active | HEK293T StAR-luciferase reporter, SF-1/DAX-1 repression relief | inhibition, % at 6.8 µM | AID 652010;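 active means inhibition above the mean over all tested compounds plus 3 SD, cut at about 3.6% in these data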;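 further: higher inhibition means more luminescence from relief of DAX-1 repression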
AHR activator: human AHR activation. 2.5% of 320,000 active. activation, % at 5 µM. AHR-responsive luciferase reporter cells, luminescence; in the data active means activation above about 47%
ssDAF-12 act: activators of S. stercoralis DAF-12 nuclear receptor; AID 652126; 1% of 370,000 active; HEK293 ssDAF-12/GRIP1 lit1-tk-luc reporter, luminescence; % of 3 µM dafachronic acid response; activation, % at 6.8 µM;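 active means activation above the mean over all tested compounds plus 3 SD, cut at about 0.9% in these data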
AHR act cf: confirmation of human aryl hydrocarbon receptor activators. shares compounds with AHR activator. human cells, AHR-responsive luciferase reporter, luminescence. activation, % at 9 µM. 87% of 2,300 active. AID 2845; in the data active means activation above about 49%;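 further: HepG2 hepatoma cells carrying a DRE-driven firefly luciferase reporter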
PXR counter: PXR activation, counter-screen for AHR activators | activation, % at 11.6 µM | 88% of 2,300 active | cell-based PXR reporter, luciferase luminescence | shares compounds with AHR activator | AID 434939; in the data active means activation above about 11%;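 further: human hepatoma DPX-2 cells expressing full-length human PXR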
Large screens that a line does not name were inactive (follow-up assays come after a bar, where shown).

CCn1nc(C(=O)Nc2cccc3ccccc23)c(Cl)c1Cl	AHR activator 85 | AHR act cf 95 | PXR counter 17
COc1ccc(-c2csc(C(C)(O)c3ccccc3)n2)cc1OC (stereo unspecified)	none (no result: DAX1 inh-1, AHR activator)
O=C(NN=Cc1ccc2c(c1)OCO2)c1ccncc1	none (no result: AHR activator)
CC(C)c1ccc(NC(=O)C2CC(=O)Nc3nc4ccccc4n32)cc1 (stereo unspecified)	none
O=C(CSc1nc2ncc(Br)cc2[nH]1)c1cccc([N+](=O)[O-])c1	AHR activator 92.1 | AHR act cf 67.3 | PXR counter 98.4
CC(C)Cn1c(C(C)C)nc([N+](=O)[O-])c1S(=O)(=O)c1ccc(F)cc1	none
CCc1cc(C(=O)N/N=C/c2c(C)[nH]c3ccccc23)cs1	AHR activator 98.7 | AHR act cf 82.6 | PXR counter 28.1
C=CCOn1c(C)c(C(C)=O)c2c3nonc3ccc21	AHR activator 81 | AHR act cf 71 | PXR counter 48
O=C(Nc1cc(F)ccc1F)C1CCN(S(=O)(=O)c2cccc3nonc23)CC1	none
Cc1nc2ccccc2nc1OCc1cccc(Cl)c1	none
C[C@H](CO)NC(=O)c1nc[nH]c1C(=O)N[C@H](C)c1ccccc1	none (no result: AHR activator)
COc1ccc(N2CCN(c3cc(C)c4ccc(C)cc4n3)CC2)cc1	AHR activator 100.3 | AHR act cf 109.7 | PXR counter 18.1
Cc1nc(NCCOc2ccccc2)sc1C(=O)Nc1ccccc1	AHR activator 88 | AHR act cf 145 | PXR counter 47
CC(=O)c1c(C)oc2c1cc(NS(=O)(=O)c1ccc(C(=O)O)cc1)c1ccccc12	none
Cc1nc(-c2ccccn2)sc1C(=O)Nc1ccc(Cl)c(Cl)c1	AHR activator 108.6 | AHR act cf 57.1 | PXR counter 39.6
COC(=O)c1ccccc1NC(=O)NCCc1ccccc1OC	AHR activator 88 | AHR act cf 110 | PXR counter 32
Cn1c(SCC(=O)NCc2ccccc2)nc2c([nH]c3ccccc32)c1=O	AHR activator 84 (no result: hgDAF-12 ag, DAX1 inh-1, hcDAF12 agonist, DAX1 inh-2, ssDAF-12 act) | AHR act cf 97 | PXR counter 126
O=C(Cc1ccc(Cl)cc1)Nc1ccc(Cl)cn1	none
Fc1ccccc1Nc1nc(N2CCOCC2)nc(N2CCOCC2)n1	none (no result: AHR activator)
Cn1c(SCC(=O)NCc2ccc(F)cc2)ncc(C(=O)Nc2ccccc2)c1=O	none
CC(=O)Nc1ccc(Nc2nccc(C)n2)cc1	none (no result: DAX1 inh-1, AHR activator)
O=C(/C=C/Nc1ccc(F)cc1F)c1ccc(Br)cc1	AHR activator 90.3 (no result: DAX1 inh-1) | AHR act cf 90.0 | PXR counter 12.1
Fc1cccc(F)c1/C=N/NC(=S)Nc1cccnc1	none
COc1ccc(-c2[nH]c(-c3cc(OC)c4c(c3)OCO4)nc2-c2ccccc2)cc1	AHR activator 107 | AHR act cf 54 | PXR counter 57
Cc1cccc(NC(=O)COC(=O)CC2CCCC2)c1C	none (no result: AHR activator)
CC1=NN(C(N)=S)C(=O)C1N=Nc1cccc(Cl)c1 (stereo unspecified)	hcDAF12 agonist 6.1, AHR activator 85 | AHR act cf 148 | PXR counter 27
CCCCc1cc2c(c(NC(C)=O)n1)c(=O)oc1ccccc12	AHR activator 94 (no result: hgDAF-12 ag, DAX1 inh-1, hcDAF12 agonist, DAX1 inh-2, ssDAF-12 act) | AHR act cf 99
CCOC(=O)CSc1nnc2c3ccccc3n(C)c2n1	none
Cc1cc(N/N=C/c2ccccc2O)nc(N2CCOCC2)n1	none
O=C(Nc1ccc(C(O)(C(F)(F)F)C(F)(F)F)cc1)c1ccc(Cl)c([N+](=O)[O-])c1	none
Cc1nc(C)c(C(=O)N/N=C/c2c[nH]c3ccccc23)s1	AHR activator 84.4 (no result: hgDAF-12 ag, hcDAF12 agonist, DAX1 inh-2, ssDAF-12 act) | AHR act cf 47.3
O=C(NC1=NCCS1)c1ccccc1F	none (no result: DAX1 inh-1)
O=Cc1c(NCc2ccco2)nc2ccccn2c1=O	none
O=C(NNC(=O)c1cc2cc3ccccc3nc2s1)c1ccc(F)cc1	AHR activator 91.4 | AHR act cf inactive | PXR counter 12.0
CCCCCNc1nc(-c2ccccc2)nc(-n2ccnc2)n1	none
CC(=O)c1c(C)[nH]c(C(=O)NCCC2=CCCCC2)c1C	AHR activator 146 | AHR act cf 110 | PXR counter 70
O=C(Nc1cccnc1)c1ccc(CSc2ccc(Cl)cc2)o1	none (no result: DAX1 inh-1, AHR activator)
Cc1ccc(-c2nc(SCC(=O)NCC3CCCO3)c(-c3ccc(Cl)cc3)[nH]2)cc1 (stereo unspecified)	AHR activator 86 | AHR act cf 73 | PXR counter 73
O=C(Nc1nc2ccsc2c(=O)s1)C1CCC1	none (no result: DAX1 inh-1)
C[C@@H]1ON(C)[C@H]2C[C@H]3c4cc(-c5ccccc5)ccc4CCN3C[C@@H]12	none (no result: DAX1 inh-1, AHR activator)
Cc1ccsc1C1Nc2ccccc2C(=O)N1O (stereo unspecified)	none
O=C(/C=C/c1cccs1)N1CCN(c2ccccc2F)CC1	none
N#Cc1nc(-c2ccccc2)oc1NCCCn1ccnc1	AHR activator 98.6 | AHR act cf 104.2 | PXR counter 28.3
Cc1noc(C)c1NC(=O)Nc1cccc2c1O[C@@H](CN(C)C(=O)Nc1ccc3c(c1)OCO3)[C@@H](C)CN([C@H](C)CO)C2=O	none
COc1ccc(N2CCN(c3cc(C)c4ccc(O)cc4n3)CC2)cc1	AHR activator 131.7 | AHR act cf 71.2
COc1ccc(C)cc1NC(=O)c1ccc2c(c1)OCO2	AHR activator 104 | AHR act cf 116 | PXR counter 26
Cc1cc(C(=O)N/N=C/c2ccc(C)s2)n[nH]1	AHR activator 97 | AHR act cf 89 | PXR counter 24
CCN1CCN(c2ccc(NC(=O)c3ccccc3F)cc2Cl)CC1	none
Cc1ccc(N2CC(C(=O)Nc3nnc(SCCN4CCOCC4)s3)CC2=O)cc1C (stereo unspecified)	none
Cc1ccc(Nc2nc(N)nc(CSc3nncn3C)n2)cc1	none
O=C(NCCCn1ccnc1)c1cc(Cl)cc(Cl)c1	AHR activator 87.2 | AHR act cf 73.8 | PXR counter 21.5
CN(C)c1cccc(C(=O)n2cc(C(=O)c3cc(F)ccc3O)cn2)c1	AHR activator 86.1 | AHR act cf inactive | PXR counter 20.0
COC(=O)c1cc2c(c3c4cc(F)ccc4n(S(=O)(=O)c4ccc(C)cc4)c13)C(=O)N(Cc1ccc(C(F)(F)F)cc1)C2	none (no result: DAX1 inh-1, AHR activator)
Cc1cc(C)nc(NS(=O)(=O)c2ccc(Br)s2)c1	none
O=C(O)c1ccccc1C(=O)NCCc1ccc(Cl)cc1	AHR activator 97 | AHR act cf 64 | PXR counter 10
O=C(Nc1cccc(-c2csc(Nc3ccc(Cl)cc3)n2)c1)c1cccc(C(F)(F)F)c1	AHR activator 106 | AHR act cf inactive | PXR counter 25
CCn1nc(C(=O)Nc2ccccc2C)c(Cl)c1Cl	AHR activator 90 | AHR act cf inactive | PXR counter 17

Screening data deposited in PubChem by The Scripps Research Institute Molecular Screening Center.
